Test results published in PubChem BioAssay AID1159580 (chemical genetic matrix, 2015).
“And” between values parts separate entries of the source, which are not always exact repeats. Identical values can stand only once. About 2,000 (36%) of roughly 5,500 compounds were called active. About 18% were inconclusive and are not listed. No stated cut-off is given here; in the data, active means normalized growth mostly below about 0.91 (no sharp cut-off); inconclusive means no clear call, values can overlap the other calls; inactive means mostly above about 0.92. The list shows a part of the results.

Test: chemical genetic growth profiling, strain panel (AID 1159580);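 further: tested at 20 µM; growth read once vehicle control cultures reached saturation at 30 °C; 1 = growth at the plate median or of vehicle wells; lower values mean less growth of the strain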
Details: S. cerevisiae deletion strains, growth OD

Measured: normalized growth

O=C(O)[C@H](O)[C@@](O)(Cc1ccc(O)cc1)C(=O)O
inactive: locus YAL013W, strain DEP1, hits give low values 1.04 | locus YAL021C, strain ccr4, hits give low values 1 | locus YAL026C, strain drs2, hits give low values 1 | locus YAL030W, strain snc1, hits give low values 1.01 | locus YBL061C, strain skt5, hits give low values 1.01 | locus YBR009C, strain hhf1, hits give low values 1.01 | locus YBR021W, strain FUR4, hits give low values 1.02 | locus YBR023C, strain chs3, hits give low values 1.02 | locus YBR171W, strain sec66, hits give low values 1.02 | locus YBR229C, strain ROT2, hits give low values 1.02 | locus YBR231C, strain swc5, hits give low values 1.01 | locus YBR279W, strain paf1, hits give low values 1.01 | locus YCL011C, strain gbp2, hits give low values 1.01 | locus YCL016C, strain dcc1, hits give low values 1.02 | locus YCL029C, strain bik1, hits give low values 1.02 | locus YCL061C, strain MRC1, hits give low values 1.02 | locus YCL069W, strain vba3, hits give low values 1 | locus YCR088W, strain abp1, hits give low values 1.01 | locus YDL005C, strain med2, hits give low values 0.996 | locus YDL035C, strain GPR1, hits give low values 1.06 | locus YDL040C, strain nat1, hits give low values 1 | locus YDL074C, strain BRE1, hits give low values 1.06 | locus YDL101C, strain DUN1, hits give low values 1.03 | locus YDL134C, strain PPH21, hits give low values 1.02 | locus YDL185W, strain tfp1, hits give low values 0.992 | locus YDL192W, strain arf1, hits give low values 1.03 | locus YDR001C, strain nth1, hits give low values 1.02 | locus YDR069C, strain doa4, hits give low values 1.01 | locus YDR101C, strain arx1, hits give low values 1.02 | locus YDR137W, strain rgp1, hits give low values 1.03 | locus YDR159W, strain sac3, hits give low values 1 | locus YDR162C, strain NBP2, hits give low values 1.06 | locus YDR195W, strain ref2 0.989 | locus YDR297W, strain sur2, hits give low values 1.01 | locus YDR318W, strain mcm21, hits give low values 1.01 | locus YDR334W, strain swr1, hits give low values 1.01 | locus YDR335W, strain msn5, hits give low values 1 | locus YDR388W, hits give low values 1 | locus YDR392W, strain spt3, hits give low values 0.976 | locus YDR502C, strain sam2, hits give low values 0.995 | locus YEL003W, strain gim4, hits give low values 0.999 | locus YEL037C, strain rad23, hits give low values 1 | locus YEL061C, strain CIN8 (second series), hits give low values 0.999 | locus YER015W, strain faa2, hits give low values 1 | locus YER016W, strain bim1, hits give low values 1 | locus YER110C, hits give low values 0.992 | locus YER111C, strain swi4, hits give low values 1 | locus YER155C, strain BEM2 (second series), hits give low values 1.01 | locus YER155C, strain BEM2, hits give low values 1.01 | locus YER167W, strain BCK2, hits give low values 1.02 | locus YFR010W, strain ubp6, hits give low values 1.01 | locus YGL078C, strain dbp3, hits give low values 1.01 | locus YGL086W, strain mad1, hits give low values 1.01 | locus YGL167C, strain pmr1, hits give low values 1.01 | locus YGL173C, strain kem1, hits give low values 1.02 | locus YGL227W, strain vid30, hits give low values 1.01 | locus YGL240W, strain doc1, hits give low values 1.01 | locus YGL248W, strain PDE1, hits give low values 1.03 | locus YGL253W, strain hxk2, hits give low values 1.01 | locus YGR078C, strain PAC10, hits give low values 1.03 | locus YGR135W, strain pre9, hits give low values 0.987 | locus YGR252W, strain gcn5, hits give low values 0.966 | locus YHR013C, strain ard1, hits give low values 1.02 | locus YHR027C, strain rpn1, hits give low values 1.02 | locus YHR030C, strain SLT2, hits give low values 1.02 and 1.01 | locus YHR079C, strain IRE1 (second series), hits give low values 1 | locus YHR079C, strain IRE1, hits give low values 1 | locus YHR094C, strain hxt1, hits give low values 0.999 | locus YHR129C, strain ARP1, hits give low values 1.02 | locus YHR142W, strain chs7, hits give low values 1.02 | locus YHR200W, strain rpn10, hits give low values 0.996 | locus YIL066C, strain RNR3, hits give low values 1.04 | locus YIL073C, strain SPO22, hits give low values 1.05 | locus YIL125W, strain kgd1, hits give low values 1.02 | locus YIR030C, strain dcg1, hits give low values 1 | locus YJL092W, strain hpr5, hits give low values 1.02 | locus YJL095W, strain BCK1 (second series), hits give low values 1.01 | locus YJL095W, strain BCK1, hits give low values 1.05 and 1.01 | locus YJL115W, strain asf1, hits give low values 0.997 | locus YJL129C, strain trk1, hits give low values 1.03 | locus YJL134W, strain LCB3, hits give low values 1.02 | locus YJL154C, strain vps35, hits give low values 1 | locus YJL164C, strain tpk1, hits give low values 1.01 | locus YJL166W, strain qcr8, hits give low values 1.01 | locus YJL168C, strain set2, hits give low values 1 | locus YJL187C, strain SWE1 (second series), hits give low values 1.04 | locus YJL187C, strain SWE1, hits give low values 1.01 | locus YJR043C, strain POL32, hits give low values 1.06
